Screening results deposited in PubChem BioAssay by National Center for Advancing Translational Sciences (NCATS).
TRHR PAM = qHTS for Small Molecule Agonists and Allosteric Enhancers of Human TRH Receptor: Primary Screen for Enhancers; 360,000 tested, 0.66% active; Thyrotropin-releasing hormone receptor (Homo sapiens), P34981; TRHR cells, fluo-8 calcium fluorescence, EC20 TRH enhancement; enhancement, % at 2 µM; in the data active = enhancement above about 30%
Target sequence (P34981 whole entry, looked up): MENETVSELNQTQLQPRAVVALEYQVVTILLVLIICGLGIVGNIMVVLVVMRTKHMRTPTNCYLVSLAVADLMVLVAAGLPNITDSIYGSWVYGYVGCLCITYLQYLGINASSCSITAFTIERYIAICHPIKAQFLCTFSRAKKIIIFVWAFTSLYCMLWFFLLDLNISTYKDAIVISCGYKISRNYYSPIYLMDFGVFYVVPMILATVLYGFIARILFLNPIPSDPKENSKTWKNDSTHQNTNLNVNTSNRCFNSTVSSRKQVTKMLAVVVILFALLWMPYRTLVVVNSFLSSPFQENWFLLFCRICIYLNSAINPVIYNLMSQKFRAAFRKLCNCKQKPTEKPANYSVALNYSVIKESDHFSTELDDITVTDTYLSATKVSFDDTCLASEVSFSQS
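Enhancer read-out: after compound pinning and an initial kinetic agonist-mode read, an EC20 of TRH (10 nM final) was injected and fluo-8 calcium signal (Ex 480/Em 530) followed at 1 s/cycle for 100 cycles in TRHR-expressing cells.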
TRHR ag = qHTS for Small Molecule Agonists and Allosteric Enhancers of Human TRH Receptor: Primary Screen for Agonists; activation, % at 2 µM; AID 493084, 2011; TRHR cells, calcium flux fluo-8, FDSS agonist mode; Thyrotropin-releasing hormone receptor (Homo sapiens), P34981; 360,000 tested, 0.18% active
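Fluo-8-loaded TRHR cells; 10 s baseline, compound added, kinetic Ca2+ fluorescence read 1/s, agonist mode.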
D1 potentiator = Potentiators of Human D1 Dopamine Receptor: qHTS; HEK293 TREx D1 cells, calcium flux, dopamine EC20 potentiation; 360,000 tested, 0.036% active; potentiation, % at 10 µM; D(1A) dopamine receptor (Homo sapiens), P21728; in the data active = potentiation above about 30%
D1 antag = Antagonist of Human D 1 Dopamine Receptor: qHTS; D(1A) dopamine receptor (Homo sapiens), P21728; HEK293 TREx D1 cells, calcium flux, dopamine EC80; active compounds read low; activity change, negative = inhibition, % at 10 µM; 360,000 tested, 3.2% active; in the data active = activity change below about -30%
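Antagonism measured as reduced calcium response to an EC80 dopamine addition following 180 s compound pre-read; cells were inducible HEK293 Trex D1 plated overnight at 30 C, read kinetically at 1 cycle/sec.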
D1 ag = Allosteric Agonists of the Human D1 Dopamine Receptor: qHTS; D(1A) dopamine receptor (Homo sapiens), P21728; HEK293 T-REx D1 cells, calcium flux, agonist mode; activation, % at 2 µM; 360,000 tested, 1% active
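Inducible HEK293 T-REx D1 cells, force-coupled to calcium signalling, were plated at 4000 cells/well with tetracycline and held overnight at 30 C. After no-wash calcium dye loading, compound-evoked calcium rise over 180 s flagged agonists.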
A number is an active result; - = inactive; . = no result given; ! = not active in a repeat. A selection: hits, their analogues and other compounds. The true share with any hit is near 4.7%. Rule as the data show it, unless noted: active = activation above about 30%; inactive = the rest.

SMILES	TRHR PAM	TRHR ag	D1 potentiator	D1 antag	D1 ag
O=C(Cc1ccc(NC(=O)N2CCCCc3ccccc32)cc1)Nc1ccccc1Br	-	-	-	-	-
COc1ccc(C2/C=C\CN(S(=O)(=O)/C=C/c3ccccc3)CC(=O)N2Cc2ccc(F)cc2)cc1 (stereo not given)	-	-	-	-36	-
CCCC(CCC)=NNc1ccc(S(=O)(=O)Nc2ccccc2OC)cc1[N+](=O)[O-]	-	-	-	-	-
COc1cccc(N2CC(NC(=O)c3cc(Cl)ccc3OC)CC2=O)c1 (stereo not given)	-	-	-	.	-
N#Cc1c2ccc(OCC(=O)NCc3ccco3)cc2n2ccccc12	-	-	-	-	-
O=C(Nc1sc2c(c1C(=O)NCc1ccccc1)CCCC2)c1cc(=O)c2cc(Cl)ccc2o1	-	-	-	-	-
O=C(/C=C/c1ccc(Cl)cc1Cl)NC(=S)Nc1ccccn1	-	-	-	-44.1	-
CCOC(=O)c1sc2ncn(CC(=O)Nc3cccc(C)c3)c(=O)c2c1C	-	-	-	-35	-
Cc1ccc(S(=O)(=O)N(C)c2ccc(OCc3cccc(C)c3)cc2)cc1	-	-	-	-	38
CCOc1ccc(-n2nnnc2SCC(=O)NNC(=O)c2ccco2)cc1	-	-	-	-38	-
Cc1ccc(C)c(OCCC(=O)N2CCN(S(=O)(=O)c3ccc([N+](=O)[O-])cc3)CC2)c1	-	-	-	-32.6	-
Cc1ccc(-c2nc3cc(NC(=O)c4cc(Br)ccc4Cl)ccc3o2)cc1	-	-	-	-	-
CCCCNC(=O)C(CC)Sc1nnc(-c2cccc(F)c2)c(-c2cccc(F)c2)n1 (stereo not given)	-	-	-	-	-
O=C(Nc1cc(Cl)ccn1)C1CCN(S(=O)(=O)c2cccs2)CC1	-	-	-	-31	-
Cn1c(=O)n(CC(=O)NCC2CCCO2)c(=O)c2c3c(sc21)COC(C)(C)C3 (stereo not given)	-	-	-	-30.0	-
CC1=C(C(=O)OC2CCCC2)C(c2c(Cl)cccc2Cl)CC(=O)N1 (stereo not given)	-	-	-	-	-
Cc1ccc(N(CC(=O)Nc2ccc(Cl)cc2)S(=O)(=O)c2cccc3nonc23)cc1	-	-	-	-	-
C/C(CCc1ccco1)=N\NC(=O)CNc1c(Br)cc(Br)cc1Br	-	-	-	-44.0	-
Cn1c(CNC(=O)CSc2n[nH]c(-c3ccccc3)n2)nc2ccccc21	-	-	-	-	-
Cc1cc2c(s1)c1cnn(Cc3ccc(C#N)cc3)c(=O)c1n2C	-	-	-	-	-
COc1ccc(NC(=O)CSc2nnc(-c3ccc(OC)cc3)s2)cc1	-	-	-	-	-
COc1cc(/C=C(\C#N)C(=O)N2CCOCC2)cc(Br)c1O	-	-	-	-	-
COc1cccc(Nc2sc(C(=O)c3ccc4c(c3)OCO4)c(N)c2S(=O)(=O)c2ccccc2)c1	-	-	-	-	-
COc1ccccc1N1C(=O)C2C(C(=O)c3ccccc3)=NN(c3ccccc3)C2C1=O (stereo not given)	-	-	-	-	35
COc1cccc(CNC(=O)CCCn2nc(C)c3c(C)n(-c4ccc(C)cc4)nc3c2=O)c1OC	-	-	-	-54!	-
SMILES	TRHR PAM	TRHR ag	D1 potentiator	D1 antag	D1 ag
CCOC(=O)c1cn(Cc2ccc(Br)cc2)nn1	36.2	-	-	-	-
Cc1c(C(=O)Nc2ccc(Oc3ccccc3)cc2)sc2nc3n(c(=O)c12)CCC3	-	-	-	-51	-
CC[n+]1c(/C=C/C=C/N(C(C)=O)c2ccccc2)sc2cc(OC)ccc21	-	-	-	-	56.3
Cc1ccc(S(=O)(=O)N(C)c2ccc(OCC(=O)OCc3c(C)noc3C)cc2)cc1	-	-	-	-47	-
N#C/C(=C\c1ccc[nH]1)C(=O)Nc1ccccc1F	-	-	-	-31	-
O=C(NC1CCN(Cc2ccccc2)CC1)c1ccccc1	-	-	-	-	-
Cc1onc(-c2c(F)cccc2Cl)c1C(=O)NC(=S)Nc1c(C)n(C)n(-c2ccccc2)c1=O	-	-	-	-66.7	-
COc1ccc2nc(-c3ccccc3)cc(C(=O)OCC(=O)N3CC(C)OC(C)C3)c2c1 (stereo not given)	41	-	-	-	-
CCN1C(=NCc2ccc(OC)cc2)N[C@@H](c2ccccc2)[C@H](C(=O)OC)[C@H]1C	31	-	-	-	-
